Assay results reported in PubChem BioAssay (EPA / NIEHS).
Several values for one entry are separate records, joined by “and”; a condition that tells them apart may be missing. Equal entries are not always repeated. Records with an inconclusive call do not appear. Some structures have more than one record in an assay (separate samples or runs), and their calls can disagree. Activity calls are given as the source filed them. Rule for the calls, unless noted: active = hit-call score of the fitted dose curve at least 0.9, where 1 is the maximum; inconclusive = response in the unintended direction; inactive = score below 0.9.

What was measured:
[1] = molecular target: Glucocorticoid receptor (Homo sapiens) (UniProt P04150); test: ATG_GR_TRANS: Attagene TRANS-FACTORIAL HepG2 Assay for human Glucocorticoid Receptor (GR) (AID 2282978); conditions: HepG2 Attagene TRANS GR reporter, mRNA transcription;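 note: activators score as hits since higher reporter transcript over DMSO is fitted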
Sequence of Glucocorticoid receptor (Homo sapiens) (P04150 whole entry, looked up): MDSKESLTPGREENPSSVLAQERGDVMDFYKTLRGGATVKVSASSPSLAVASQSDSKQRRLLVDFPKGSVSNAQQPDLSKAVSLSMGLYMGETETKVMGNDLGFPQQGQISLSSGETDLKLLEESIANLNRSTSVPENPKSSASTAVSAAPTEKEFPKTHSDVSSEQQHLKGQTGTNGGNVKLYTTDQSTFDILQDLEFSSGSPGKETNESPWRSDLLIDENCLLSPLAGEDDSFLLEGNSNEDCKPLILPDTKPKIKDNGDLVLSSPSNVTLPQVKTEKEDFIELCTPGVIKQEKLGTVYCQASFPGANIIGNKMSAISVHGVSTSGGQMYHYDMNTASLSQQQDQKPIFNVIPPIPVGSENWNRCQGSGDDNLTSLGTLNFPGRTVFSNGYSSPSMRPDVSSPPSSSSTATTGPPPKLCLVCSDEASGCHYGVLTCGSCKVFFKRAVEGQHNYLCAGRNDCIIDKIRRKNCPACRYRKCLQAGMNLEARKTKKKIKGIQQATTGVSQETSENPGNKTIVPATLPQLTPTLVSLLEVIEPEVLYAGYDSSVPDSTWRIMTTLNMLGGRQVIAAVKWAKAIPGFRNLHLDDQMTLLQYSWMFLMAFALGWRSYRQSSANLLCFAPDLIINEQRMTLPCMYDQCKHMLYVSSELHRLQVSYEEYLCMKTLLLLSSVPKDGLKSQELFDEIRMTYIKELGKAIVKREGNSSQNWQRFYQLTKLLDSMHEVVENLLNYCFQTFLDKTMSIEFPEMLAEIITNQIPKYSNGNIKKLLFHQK
Method in brief: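 Multiplexed TRANS reporter system, HepG2; 24 h exposure; RNA → oligo(dT) RT → reporter-specific PCR → 6-FAM primer extension → HpaI cut → CE fluorescence. Gain-of-signal vs DMSO.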

[2] = molecular target: Bile acid receptor (Homo sapiens) (UniProt Q96RI1); test: ATG_FXR_TRANS: Attagene TRANS-FACTORIAL HepG2 Assay for Farnesoid X Receptor (FXR) (AID 2282979); conditions: HepG2 Attagene TRANS FXR-GAL4 reporter transcription;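 note: hits raise reporter mRNA above DMSO so AC50 marks FXR activation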
Sequence of Bile acid receptor (Homo sapiens) (Q96RI1 whole entry, looked up, the tested form may be a part): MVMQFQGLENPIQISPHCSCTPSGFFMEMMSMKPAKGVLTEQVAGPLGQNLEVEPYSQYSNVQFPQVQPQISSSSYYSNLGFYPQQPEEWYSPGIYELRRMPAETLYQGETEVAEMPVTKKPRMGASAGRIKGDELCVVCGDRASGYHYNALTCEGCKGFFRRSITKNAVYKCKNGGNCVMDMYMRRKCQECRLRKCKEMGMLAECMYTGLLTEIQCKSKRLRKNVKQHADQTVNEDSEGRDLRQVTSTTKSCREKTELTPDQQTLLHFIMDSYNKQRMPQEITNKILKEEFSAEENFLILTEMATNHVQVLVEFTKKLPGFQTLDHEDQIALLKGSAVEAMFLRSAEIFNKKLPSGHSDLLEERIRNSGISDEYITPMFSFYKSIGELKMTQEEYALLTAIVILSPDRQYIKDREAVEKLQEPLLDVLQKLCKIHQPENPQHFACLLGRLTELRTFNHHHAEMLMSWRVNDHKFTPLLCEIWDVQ
Method in brief: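 Reporter transcripts from transfected HepG2 cells were measured 24 h after dosing, using RT-PCR with capillary electrophoresis of 6-FAM-labelled fragments. The read-out reflects activity of exogenous FXR-Gal4 chimera on GAL4-UAS units, with induction relative to DMSO.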

[3] = molecular target: Oxysterols receptor LXR-alpha (Homo sapiens) (UniProt Q13133); test: ATG_LXRa_TRANS: Attagene TRANS-FACTORIAL HepG2 Assay for human Liver X Receptor alpha (LXRa) (AID 2282980); conditions: HepG2 Attagene TRANS reporter, LXRa transactivation
Sequence of Oxysterols receptor LXR-alpha (Homo sapiens) (Q13133 whole entry, looked up, the tested form may be a part): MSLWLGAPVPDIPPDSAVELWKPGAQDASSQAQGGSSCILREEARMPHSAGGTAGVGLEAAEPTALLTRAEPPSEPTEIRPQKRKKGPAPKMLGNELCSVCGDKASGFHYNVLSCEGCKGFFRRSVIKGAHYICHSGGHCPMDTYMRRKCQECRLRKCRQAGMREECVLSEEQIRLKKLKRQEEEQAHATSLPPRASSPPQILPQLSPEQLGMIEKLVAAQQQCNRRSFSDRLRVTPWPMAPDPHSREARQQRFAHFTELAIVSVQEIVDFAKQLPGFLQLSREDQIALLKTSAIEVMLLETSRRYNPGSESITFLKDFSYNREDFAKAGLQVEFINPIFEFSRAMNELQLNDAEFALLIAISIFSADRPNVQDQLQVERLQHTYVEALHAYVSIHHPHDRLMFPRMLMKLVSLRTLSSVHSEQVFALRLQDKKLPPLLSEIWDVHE
Method in brief: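 Chemical-induced reporter mRNA measured by RT-PCR with fluorescent labelling and capillary electrophoresis after 24 h dosing of transiently transfected HepG2 cells expressing exogenous NR-Gal4 chimeras; increases scored against DMSO baseline.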

[4] = molecular target: Oxysterols receptor LXR-beta (Homo sapiens) (UniProt P55055); test: ATG_LXRb_TRANS: Attagene TRANS-FACTORIAL HepG2 Assay for human Liver X Receptor beta (LXRb) (AID 2282981); conditions: HepG2 Attagene TRANS GAL4-LXRb reporter, mRNA
Sequence of Oxysterols receptor LXR-beta (Homo sapiens) (P55055 whole entry, looked up, the tested form may be a part): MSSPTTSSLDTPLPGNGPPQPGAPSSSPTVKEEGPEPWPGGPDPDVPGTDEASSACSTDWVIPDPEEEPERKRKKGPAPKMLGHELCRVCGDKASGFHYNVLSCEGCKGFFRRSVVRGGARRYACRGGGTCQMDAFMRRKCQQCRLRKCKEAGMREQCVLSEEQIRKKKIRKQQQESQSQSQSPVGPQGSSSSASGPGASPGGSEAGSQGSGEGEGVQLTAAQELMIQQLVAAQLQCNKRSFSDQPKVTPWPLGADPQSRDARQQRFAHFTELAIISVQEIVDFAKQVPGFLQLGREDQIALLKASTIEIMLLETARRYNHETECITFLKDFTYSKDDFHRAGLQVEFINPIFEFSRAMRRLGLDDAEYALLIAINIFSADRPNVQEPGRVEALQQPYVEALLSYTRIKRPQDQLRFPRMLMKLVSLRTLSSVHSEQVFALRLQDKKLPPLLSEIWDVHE
Method in brief: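 Measures induction of a Gal4-driven reporter transcript in HepG2 cells expressing an exogenous LXRb-Gal4 fusion. Cells are exposed to compound for 24 h before RNA isolation and RT-PCR with capillary electrophoresis detection.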

[5] = molecular target: Hepatocyte nuclear factor 4-alpha (Homo sapiens) (UniProt P41235); test: ATG_HNF4a_TRANS: Attagene TRANS-FACTORIAL HepG2 Assay for human Hepatocyte Nuclear Factor 4 alpha (HNF4a) (AID 2282982); conditions: HepG2 HNF4a transactivation reporter, mRNA readout
Sequence of Hepatocyte nuclear factor 4-alpha (Homo sapiens) (P41235 whole entry, looked up, the tested form may be a part): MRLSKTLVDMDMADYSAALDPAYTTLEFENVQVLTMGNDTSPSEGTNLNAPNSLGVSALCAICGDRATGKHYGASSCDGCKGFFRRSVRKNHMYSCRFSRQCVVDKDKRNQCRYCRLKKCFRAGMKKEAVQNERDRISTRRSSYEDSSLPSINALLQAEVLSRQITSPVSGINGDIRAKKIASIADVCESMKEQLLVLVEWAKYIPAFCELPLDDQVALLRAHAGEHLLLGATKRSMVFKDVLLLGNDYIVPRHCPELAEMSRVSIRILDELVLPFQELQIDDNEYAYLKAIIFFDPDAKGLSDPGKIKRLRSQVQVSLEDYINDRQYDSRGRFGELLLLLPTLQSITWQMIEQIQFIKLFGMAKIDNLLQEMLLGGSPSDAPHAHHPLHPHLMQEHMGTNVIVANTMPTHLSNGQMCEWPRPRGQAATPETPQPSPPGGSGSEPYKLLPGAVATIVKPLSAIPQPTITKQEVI
Method in brief: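 In this trans-factorial format, a chimeric HNF4a-GAL4 fusion drives a GAL4-UAS reporter in transfected HepG2 liver cells. After 24 h treatment, reporter mRNA induction is measured by RT-PCR with capillary electrophoresis, relative to DMSO.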

[6] = ATG_M_06_TRANS: Attagene TRANS-FACTORIAL HepG2 Assay for M06 Transcription Factor (Internal Marker) (AID 2282983); conditions: HepG2 Attagene TRANS M06 internal marker reporter;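 for AC50: potency for rise in reporter mRNA above DMSO baseline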
Method in brief: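 Background-control reporter readout: after 24 h chemical exposure of transiently transfected HepG2 (GAL4-UAS reporter units), mRNA quantified by RT-PCR with fluorescent labeling and capillary electrophoresis. Gain-of-signal fitting against DMSO baseline.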

[7] = ATG_M_32_TRANS: Attagene TRANS-FACTORIAL HepG2 Assay for M32 Transcription Factor (Internal Marker) (AID 2282984); conditions: HepG2 Attagene TRANS M32 internal marker reporter;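 note: transcript level of a background control reporter unit measured by RT-PCR and capillary electrophoresis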
Method in brief: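 After 24 h dosing of transfected HepG2 cells, total RNA was reverse-transcribed, reporter sequences PCR-amplified, 6-FAM labelled by primer extension and HpaI-digested before capillary electrophoresis. Signal increase over DMSO was fitted.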

[8] = molecular target: Nuclear receptor subfamily 4 group A member 2 (Homo sapiens) (UniProt P43354); test: ATG_NURR1_TRANS: Attagene TRANS-FACTORIAL HepG2 Assay for human Nuclear Receptor Related Protein 1 (NURR1) (AID 2282985); conditions: HepG2 Attagene TRANS reporter, mRNA readout
Sequence of Nuclear receptor subfamily 4 group A member 2 (Homo sapiens) (P43354 whole entry, looked up, the tested form may be a part): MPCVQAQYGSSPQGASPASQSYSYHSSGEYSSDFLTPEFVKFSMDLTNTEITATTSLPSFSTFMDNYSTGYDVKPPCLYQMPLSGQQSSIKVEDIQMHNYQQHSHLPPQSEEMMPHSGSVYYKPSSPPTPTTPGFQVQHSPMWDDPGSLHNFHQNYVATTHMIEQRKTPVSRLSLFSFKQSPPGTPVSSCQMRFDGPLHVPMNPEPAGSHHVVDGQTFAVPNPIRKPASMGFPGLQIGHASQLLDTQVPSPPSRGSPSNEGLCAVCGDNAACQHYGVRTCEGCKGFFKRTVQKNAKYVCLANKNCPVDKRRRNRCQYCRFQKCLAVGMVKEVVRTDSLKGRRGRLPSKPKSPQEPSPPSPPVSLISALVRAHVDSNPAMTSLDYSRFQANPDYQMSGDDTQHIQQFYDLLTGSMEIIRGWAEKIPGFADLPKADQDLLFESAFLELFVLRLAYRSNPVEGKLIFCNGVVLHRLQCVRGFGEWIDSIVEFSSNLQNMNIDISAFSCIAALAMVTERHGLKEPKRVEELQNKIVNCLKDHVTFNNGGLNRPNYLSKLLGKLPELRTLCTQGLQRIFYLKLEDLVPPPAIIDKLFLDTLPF
Method in brief: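 Chimeric NR-Gal4 fusion activity measured in HepG2 after 24 h treatment. Reporter transcripts detected by RT-PCR and capillary electrophoresis fluorescence; positive-direction curve fitting against DMSO.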

[9] = molecular target: Transcriptional activator Myb (Homo sapiens) (UniProt P10242); test: ATG_Myb_CIS: Attagene CIS-FACTORIAL HepG2 Assay for human Myeloblastosis (Myb) Proto-Oncogene Transcription Factor (AID 2282986; active = hit-call score of the fitted dose curve at least 0.9, where 1 is the maximum; inactive = score below 0.9); conditions: HepG2 Attagene CIS-FACTORIAL Myb reporter transcription; actives raise or lower the signal
Sequence of Transcriptional activator Myb (Homo sapiens) (P10242 whole entry, looked up): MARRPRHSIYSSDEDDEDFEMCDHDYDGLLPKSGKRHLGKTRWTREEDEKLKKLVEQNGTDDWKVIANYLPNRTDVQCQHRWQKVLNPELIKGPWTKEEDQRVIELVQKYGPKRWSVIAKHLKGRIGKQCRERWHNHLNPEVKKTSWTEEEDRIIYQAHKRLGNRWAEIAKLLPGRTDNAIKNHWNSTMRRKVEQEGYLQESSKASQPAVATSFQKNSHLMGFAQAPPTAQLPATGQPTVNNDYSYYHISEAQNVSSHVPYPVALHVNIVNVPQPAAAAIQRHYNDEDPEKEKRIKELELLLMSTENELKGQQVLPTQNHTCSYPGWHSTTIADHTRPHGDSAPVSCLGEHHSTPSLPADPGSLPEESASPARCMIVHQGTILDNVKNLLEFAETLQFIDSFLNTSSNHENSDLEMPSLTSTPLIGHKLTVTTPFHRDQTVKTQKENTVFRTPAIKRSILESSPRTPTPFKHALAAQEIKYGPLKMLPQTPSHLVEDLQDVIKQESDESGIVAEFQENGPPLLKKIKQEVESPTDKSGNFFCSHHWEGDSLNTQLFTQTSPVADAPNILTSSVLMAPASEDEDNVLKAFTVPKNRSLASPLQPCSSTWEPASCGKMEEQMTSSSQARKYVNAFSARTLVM
Method in brief: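 Endogenous transcription factor activity at a Myb-responsive cis element is reported in human liver HepG2 cells after 24 h chemical treatment. Reporter mRNA is detected by RT-PCR and capillary electrophoresis fluorescence, with DMSO as baseline.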

[10] = molecular target: Estrogen-related receptor gamma (Homo sapiens) (UniProt P62508); test: ATG_ERRg_TRANS: Attagene TRANS-FACTORIAL HepG2 Assay for human Estrogen-Related Receptor gamma (ERRg) (AID 2282977); conditions: HepG2 Attagene TRANS reporter, ERRg transactivation;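 note: hits increase reporter signal over DMSO so potencies reflect activators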
Sequence of Estrogen-related receptor gamma (Homo sapiens) (P62508 whole entry, looked up, the tested form may be a part): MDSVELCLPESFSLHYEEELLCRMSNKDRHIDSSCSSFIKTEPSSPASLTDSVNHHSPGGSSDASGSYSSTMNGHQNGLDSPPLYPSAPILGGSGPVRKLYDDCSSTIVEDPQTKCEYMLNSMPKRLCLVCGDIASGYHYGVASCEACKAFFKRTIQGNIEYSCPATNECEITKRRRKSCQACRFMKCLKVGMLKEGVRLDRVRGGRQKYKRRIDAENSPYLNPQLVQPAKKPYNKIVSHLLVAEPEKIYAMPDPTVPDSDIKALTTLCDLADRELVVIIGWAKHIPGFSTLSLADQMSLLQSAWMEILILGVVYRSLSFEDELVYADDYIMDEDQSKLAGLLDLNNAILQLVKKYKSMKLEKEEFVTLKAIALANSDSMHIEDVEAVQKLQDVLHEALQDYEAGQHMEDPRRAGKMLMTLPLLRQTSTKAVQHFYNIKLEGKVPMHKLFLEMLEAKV
Method in brief: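 Exogenous NR-Gal4 chimera activity measured as reporter transcript induction after 24 h in transiently transfected HepG2 cells. RNA reverse-transcribed, PCR-amplified, 6-FAM-labelled and resolved by capillary electrophoresis; increase over DMSO baseline.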

Measured: AC50

O=c1c(-c2ccc(O)cc2)coc2cc(O)ccc12
not listed: [10]
inactive: all other assays above

CCCCC(CC)COC(=O)CCCCC(=O)OCC(CC)CCCC (stereo unspecified)
inactive: [1] | [2] | [3] | [5] | [8] | [9]

CCCCCCCCCCCCCC[N+](C)(C)C
inactive: [10] | [2] | [6] | [7] | [9]
active: [5] 43.7 µM and 40.9 µM | [8] 26.9 µM

O=C(/C=C/c1ccc(O)cc1)CC(=O)/C=C/c1ccc(O)cc1
not listed: [1] | [4] | [7]
inactive: all other assays above

CN(C)C=O
active: [8] 7.38 µM
not listed: [1] | [5]
inactive: all other assays above

O=C(O)c1ccccc1C(c1ccc(O)cc1)c1ccc(O)cc1
not listed: [2] | [9]
inactive: all other assays above

Oc1cccc(O)c1
inactive: [10] | [1] | [6] | [7] | [8]
active: [4] 0.00623 µM | [9] 2.59 µM

FC(F)(I)C(F)(F)C(F)(F)C(F)(F)C(F)(F)C(F)(F)I
active: [8] 20.8 µM
inactive: [10] | [3] | [4]

CCC(=C(c1ccc(O)cc1)c1ccc(OCCN(C)C)cc1)c1ccccc1
not listed: [9]
inactive: all other assays above

CC(C)(C)c1ccc(O)c(C(C)(C)C)c1
active: [3] 5.26 µM | [4] 5.32 µM | [8] 9.6 µM
not listed: [1] | [7]
inactive: all other assays above

CC(O)CO (stereo unspecified)
inactive: [10] | [1] | [2] | [6]

CCCCC[C@H](O)CC(=O)CCc1ccc(O)c(OC)c1
not listed: [5]
inactive: all other assays above

CCc1nn(C2CCCCC2)c2cc(C3(C#N)CCC(C(=O)O)CC3)ccc12 (stereo unspecified)
inactive: [10] | [1] | [2] | [6] | [7] | [8]

OCCC(F)(F)C(F)(F)C(F)(F)C(F)(F)C(F)(F)C(F)(F)C(F)(F)C(F)(F)F
not listed: [1] | [2]
inactive: all other assays above

Cc1ccc(S(=O)(=O)O)c(C)c1
not listed: [2] | [6]
inactive: all other assays above

COCC(C)O (stereo unspecified)
not listed: [2] | [5] | [9]
inactive: all other assays above

CCCOc1sc(C(=O)N2CCC(c3cc(CN)ccc3F)CC2)c(C)c1Br
active: [3] 1.34 µM | [4] 1.46 µM
inactive: [1] | [2] | [5] | [7] | [8]

CC(=O)NC1(c2cccc(F)c2)CCN(CC[C@@]2(c3ccc(Cl)c(Cl)c3)CN(c3ccccc3)C(=O)CO2)CC1
active: [1] 62 µM | [6] 52 µM
inactive: [2] | [3] | [4] | [5] | [9]

CC(=O)CC(C)(C)O
not listed: [2] | [5] | [9]
inactive: all other assays above

COc1cc(CCC(=O)CC(=O)CCc2ccc(O)c(OC)c2)ccc1O
inactive: [10] | [2] | [4] | [5] | [8]

N#C[C@@H]1CC(F)(F)CN1C(=O)CNC1CC2CCC(C1)N2c1ncccn1 (stereo partly specified)
inactive: [10] | [1] | [2] | [3] | [7] | [9]

OC1CCC(C2CCCCC2)CC1 (stereo unspecified)
not listed: [5] | [10]
inactive: all other assays above

NC(=O)N1C(=O)C(C(=O)c2cc(Cl)cs2)c2cc(F)c(Cl)cc21 (stereo unspecified)
not listed: [1] | [8] | [9]
inactive: all other assays above

CC(C)(C)c1cc(C(C)(C)C)c(O)c(C(C)(C)C)c1
inactive: [1] | [2] | [3] | [4] | [5] | [6] | [7] | [9]
active: [2] 27.8 µM | [8] 431 nM and 1.32 µM

OCCC(F)(F)C(F)(F)C(F)(F)C(F)(F)C(F)(F)C(F)(F)F
not listed: [5] | [9] | [10]
inactive: all other assays above

CC[C@H](c1ccc(O)cc1)[C@@H](CC)c1ccc(O)cc1
not listed: [3] | [9] | [10]
inactive: all other assays above

CC(C)(C)c1cccc(C(C)(C)C)c1O
active: [3] 49.7 µM
inactive: [1] | [2] | [4] | [7] | [8]

CCCCCCCCCCCCc1ccccc1S(=O)(=O)O
inactive: [1] | [2] | [3] | [4] | [7] | [8]

CCN(CC)CCNc1ccc(CNC=O)c2sc3ccc(OC)cc3c(=O)c12
inactive: [5] | [6] | [7] | [9]
active: [1] 1.85 µM | [2] 2.44 µM | [3] 1.26 µM | [4] 1.57 µM | [8] 0.771 µM

Cc1cc(CCN2CCN(c3nsc4ccccc34)CC2)cc2c1NC(=O)CC2(C)C
not listed: [3] | [7]
inactive: all other assays above

NC(=O)N(O)[C@@H]1C=C[C@H](Oc2cccc(Oc3ccc(F)cc3)c2)C1
not listed: [3] | [6]
inactive: all other assays above

CCCCCCCCOC(=O)CCCCCCCCC(=O)OCCCCCCCC
inactive: [10] | [2] | [8]

O=C1OC2(c3ccccc31)c1cc(Br)c(O)c(Br)c1Oc1c2cc(Br)c(O)c1Br
not listed: [9] | [10]
inactive: all other assays above

CCCOC(=O)c1ccc(O)cc1
not listed: [8] | [9]
inactive: all other assays above

CCCCCCC(=O)O
inactive: all assays above

C#C[C@]1(O)CC[C@H]2[C@@H]3CCC4=CC(=O)CC[C@@H]4[C@H]3CC[C@@]21C
inactive: [1] | [6] | [8] | [9]

CCCCCCCC(=O)O
inactive: [1] | [4] | [5] | [6] | [8] | [9]

Cc1cc(C)c(O)c(C)c1
inactive: [1] | [2] | [5] | [6] | [7] | [9]

CN1CCC[C@H]1c1cccnc1
inactive: [4] | [5] | [6] | [7]

CCC(C)(C)C1CCC(O)CC1 (stereo unspecified)
inactive: [3] | [4] | [5] | [6] | [7] | [8]

CC(C)CCCCCCOC(=O)CCCCC(=O)OCCCCCCC(C)C
inactive: [3] | [6] | [9]

CC(O)C(=O)O (stereo unspecified)
inactive: [2] | [3] | [4] | [5] | [6] | [7]

CN1CCN(c2ccccc2/C=C2\SCCN(c3ccc(Cl)c(Cl)c3)C2=O)CC1
inactive: [6] | [8]

ClC1=C(Cl)C(Cl)(Cl)C(Cl)=C1Cl
not listed: [2] | [9] | [10]
inactive: all other assays above

Oc1cc2ccccc2c2ccccc12
inactive: [1] | [3] | [4] | [6] | [7] | [8] | [9]
active: [6] 50.8 µM

O=C(OCCOCCOC(=O)c1ccccc1)c1ccccc1
inactive: [2] | [3] | [4] | [5] | [6]

NCC(F)(F)C(F)(F)C(F)(F)C(F)(F)C(F)(F)C(F)(F)C(F)(F)F
inactive: [1] | [2] | [5] | [6] | [8]

CCc1ccc(CCOc2ccc(CC3SC(=O)NC3=O)cc2)nc1 (stereo unspecified)
inactive: [1] | [3] | [4] | [5]

O=C(O)Cc1cc(I)c(Oc2cc(I)c(O)c(I)c2)c(I)c1
active: [8] 23.6 µM
not listed: [2] | [10]
inactive: all other assays above

c1ccc2c(c1)ccc1ccccc12
inactive: [1] | [2] | [4] | [6] | [7]

CCCCOCCO
inactive: [6]

COC(=O)CCCCC(=O)OC
inactive: [1] | [2] | [6] | [7] | [8]

CCCCCCCCC(=O)O
inactive: [4] | [5] | [6] | [7] | [8]

CC(C)(C)CC(C)(C)c1ccc(O)c(-n2nc3ccccc3n2)c1
inactive: [2] | [6]

C=C(C)C(=O)OCCC(F)(F)C(F)(F)C(F)(F)C(F)(F)C(F)(F)C(F)(F)F
inactive: [1] | [2] | [4] | [7] | [8]
